Test results taken from PubChem BioAssay AID1159580 (chemical genetic matrix, 2015).
Out of some 5,500 compounds screened, about 2,000 (36%) were called active. Not shown: some 18% with an inconclusive outcome. Rule as the data show it: active = normalized growth mostly below about 0.91 (no sharp cut-off); inconclusive = no clear call, values can overlap the other calls; inactive = mostly above about 0.92. The list shows a part of the results.

Experiment: chemical genetic growth profiling, strain panel (AID 1159580);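 also: tested at 20 µM; growth read once vehicle control cultures reached saturation at 30 °C; 1 = growth at the plate median or of vehicle wells; lower values mean less growth of the strain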
Settings: S. cerevisiae deletion strains, growth OD

Measured: normalized growth

C1CCN2CC3CC(CN4CCCCC34)C2C1 (centres undefined)
active: locus YDR318W, strain mcm21, active compounds read low 0.654 | locus YGL086W, strain mad1, active compounds read low 0.901 | locus YGR135W, strain pre9, active compounds read low 0.838 | locus YGR252W, strain gcn5, active compounds read low 0.732
inactive: locus YAL013W, strain DEP1, active compounds read low 1.01 | locus YAL021C, strain ccr4, active compounds read low 1 | locus YAL026C, strain drs2, active compounds read low 1.03 | locus YAL030W, strain snc1, active compounds read low 1.01 | locus YBL061C, strain skt5, active compounds read low 1.02 | locus YBR009C, strain hhf1, active compounds read low 1.02 | locus YBR021W, strain FUR4, active compounds read low 1 | locus YBR023C, strain chs3, active compounds read low 1.02 | locus YBR171W, strain sec66, active compounds read low 1.03 | locus YBR229C, strain ROT2, active compounds read low 1.01 | locus YBR231C, strain swc5, active compounds read low 1.01 | locus YBR279W, strain paf1, active compounds read low 1.02 | locus YCL011C, strain gbp2, active compounds read low 1.02 | locus YCL016C, strain dcc1, active compounds read low 1.02 | locus YCL029C, strain bik1, active compounds read low 1.01 | locus YCL061C, strain MRC1, active compounds read low 1.02 | locus YCL069W, strain vba3, active compounds read low 1.03 | locus YCR088W, strain abp1, active compounds read low 1.03 | locus YDL005C, strain med2, active compounds read low 1.03 | locus YDL035C, strain GPR1, active compounds read low 1.01 | locus YDL040C, strain nat1, active compounds read low 1.01 | locus YDL074C, strain BRE1, active compounds read low 1.01 | locus YDL101C, strain DUN1, active compounds read low 0.997 | locus YDL134C, strain PPH21, active compounds read low 1 | locus YDL185W, strain tfp1, active compounds read low 1.01 | locus YDL192W, strain arf1, active compounds read low 1.01 | locus YDR001C, strain nth1, active compounds read low 1.02 | locus YDR069C, strain doa4, active compounds read low 1.03 | locus YDR101C, strain arx1, active compounds read low 1.01 | locus YDR137W, strain rgp1, active compounds read low 1.02 | locus YDR150W, strain NUM1, active compounds read low 1.01 | locus YDR159W, strain sac3, active compounds read low 1.03 | locus YDR162C, strain NBP2, active compounds read low 0.993 | locus YDR195W, strain ref2 0.99 | locus YDR297W, strain sur2, active compounds read low 1.01 | locus YDR334W, strain swr1, active compounds read low 1.03 | locus YDR335W, strain msn5, active compounds read low 1.04 | locus YDR388W, active compounds read low 1 | locus YDR392W, strain spt3, active compounds read low 0.929 | locus YDR502C, strain sam2, active compounds read low 0.974 | locus YEL003W, strain gim4, active compounds read low 1.03 | locus YEL037C, strain rad23, active compounds read low 1.02 | locus YEL061C, strain CIN8 (second series), active compounds read low 1.03 | locus YEL061C, strain CIN8, active compounds read low 1.01 | locus YER015W, strain faa2, active compounds read low 1.01 | locus YER016W, strain bim1, active compounds read low 1.03 | locus YER110C, active compounds read low 1.02 | locus YER111C, strain swi4, active compounds read low 1.02 | locus YER155C, strain BEM2 (second series), active compounds read low 1.05 | locus YER155C, strain BEM2, active compounds read low 1.01 | locus YER167W, strain BCK2, active compounds read low 1.01 | locus YFR010W, strain ubp6, active compounds read low 1.02 | locus YGL078C, strain dbp3, active compounds read low 0.983 | locus YGL167C, strain pmr1, active compounds read low 1.02 | locus YGL173C, strain kem1, active compounds read low 1.03 | locus YGL227W, strain vid30, active compounds read low 1.02 | locus YGL240W, strain doc1, active compounds read low 1.03 | locus YGL248W, strain PDE1, active compounds read low 0.998 | locus YGL253W, strain hxk2, active compounds read low 1.02 | locus YGR078C, strain PAC10, active compounds read low 1 | locus YGR229C, strain SMI1, active compounds read low 1.01 | locus YHR013C, strain ard1, active compounds read low 1.01 | locus YHR027C, strain rpn1, active compounds read low 1.01 | locus YHR030C, strain SLT2, active compounds read low 1.01 | locus YHR079C, strain IRE1 (second series), active compounds read low 0.999 | locus YHR094C, strain hxt1, active compounds read low 1.01 | locus YHR129C, strain ARP1, active compounds read low 1 | locus YHR142W, strain chs7, active compounds read low 1 | locus YHR200W, strain rpn10, active compounds read low 1 | locus YIL066C, strain RNR3, active compounds read low 1.02 | locus YIL073C, strain SPO22, active compounds read low 1.07 | locus YIL125W, strain kgd1, active compounds read low 1 | locus YIR030C, strain dcg1, active compounds read low 1.01 | locus YJL092W, strain hpr5, active compounds read low 1.03 | locus YJL095W, strain BCK1 (second series), active compounds read low 1.02 | locus YJL095W, strain BCK1, active compounds read low 0.995 | locus YJL115W, strain asf1, active compounds read low 1.03 | locus YJL129C, strain trk1, active compounds read low 1.02 | locus YJL134W, strain LCB3, active compounds read low 1.01 | locus YJL154C, strain vps35, active compounds read low 1.02 | locus YJL164C, strain tpk1, active compounds read low 1.01 | locus YJL166W, strain qcr8, active compounds read low 1.02 | locus YJL168C, strain set2, active compounds read low 1.01 | locus YJL187C, strain SWE1 (second series), active compounds read low 1.01 | locus YJL187C, strain SWE1, active compounds read low 1.02
